Experimental data: PubChem BioAssay (NCI)
This is part of a sample that, as a whole, favours compounds with a hit. Of some 83,000 tested, about 20% had one in any assay.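 Plates (96-well) were seeded with cells, treated with compound at one concentration, and incubated for 48 hours before percent growth was determined.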 The source made the active and inactive calls. How the source made its calls: active means growth percent below 10; inactive means the rest.

What follows are molecules tested on T-47D breast (assay: NCI-60 one-dose screen, 48 h (100 = growth as untreated, 0 = no growth, -100 = all killed)). Conditions: 10 µM unless noted.

| Compound | growth |
| --- | --- |
| COc1cc(CCC[P+](c2ccccc2)(c2ccccc2)c2ccccc2)cc2c1OCO2 | 11.5% (inactive) |
| Cc1cc(Cl)nc(NCc2cc(Nc3ccnc4cc(Cl)ccc34)ccc2F)n1 | 25.4% (inactive) |
| COc1ccc(C2c3ccc4ccccc4c3Oc3nc(C)[nH]c(=O)c32)cc1 (stereo unspecified) | 92.2% (inactive) |
| O=C1OC(c2nc3ccccc3s2)=C/C1=C\c1ccc(O)cc1 | 95.7% (inactive) |
| Cc1ccc(NS(=O)(=O)c2ccc3c(c2)C2OCCC2C(c2ccc(C(=O)C(C)C)cc2)N3)cc1C (stereo unspecified) | 24.3% (inactive) |
| CC1SC(c2ccc(OCc3ccccc3)cc2)N(NC(=O)C(O)(c2ccccc2)c2ccccc2)C1=O (stereo unspecified) | 25.8% (inactive) |
| S=C(Cc1ccc2c(c1)CCCC2)N1CCOCC1 | 80.2% (inactive) |
| CC1=CN2C(=O)C3C4=C(CCCC4)SC3N=C2CN1c1c(C)cccc1C (stereo unspecified) | 81.1% (inactive) |
| CC(=O)n1c(-c2ccc(Cl)cc2)nc2c(c1=O)C(c1ccc(Cl)cc1)c1sc3c(Cl)cccc3c1O2 (stereo unspecified) | -2.51% (active) |
| O=C(N=c1oc2ccccc2cc1-c1cc2ccccc2[nH]1)c1ccc(Cl)cc1 | 47.5% (inactive) |
| Cn1ccc2c(c1=O)C(=O)c1nccc3c1c-2nc1ccccc13 | 84.9% (inactive) |
| COc1ccccc1CNCCCN1C(=O)c2ccc3c4c(ccc(c24)C1=O)C(=O)N(CCCNCCCCN)C3=O | -14.7% (active) |
| C=C1C(=O)O[C@H]2[C@H]1CC/C(COC(=O)C(=O)c1cn(C)c3ccc(OC)cc13)=C\CC[C@@]1(C)O[C@@H]21 | -55.3% (active) |
| O=C(NCCCNc1cc(-c2cn(-c3ccccc3)nc2-c2cccc(O)c2)ccn1)c1cccc(O)c1 | 8.13% (active) |
| Cc1c(C(=O)OC(=NC2CCCCC2)NC2CCCCC2)sc2c1c(=O)nc1c(C#N)n[nH]n12 | 109% (inactive) |
| COc1cc(N=Nc2ccc(N)cc2)c(OC)cc1N=Nc1ccccc1.[Cl][Zn][Cl] | 88.2% (inactive) |
| COc1cc(C2CC(c3cc(OC)c(OCCCOc4ccc(-n5c(/C=C/c6ccccc6)nc6ccccc6c5=O)cc4)c(OC)c3)=NO2)cc(OC)c1OC (stereo unspecified) | 108% (inactive) |
| COc1cc(/C=N/NC(=O)Cn2c(C(C)C)nc3ccccc32)ccc1O | 94% (inactive) |
| CC(C)(C)n1cc(-c2ccnc(NCCCNS(=O)(=O)c3ccccc3)c2)c(-c2ccccc2)n1 | 9.34% (active) |

| Compound | growth |
| --- | --- |
| COc1ccc(S(=O)(=O)NCCNc2nccc(-c3c(-c4cccc(F)c4)nc4sccn34)n2)cc1 | 25% (inactive) |
| CCOC(=O)c1c(-c2ccc(Cl)cc2)c(C#N)c(=O)n(-c2ccccc2CC)c1N | 84.1% (inactive) |
| O=C(COc1ccc(/C=C2\Oc3ccccc3C2=O)cc1)c1ccc(Cl)cc1 | 98.5% (inactive) |
| Cc1ccc2nc3ccccc3c(NCc3ccccc3)c2c1 | 63.6% (inactive) |
| O=c1[nH]nc(-c2ccccc2)c2c(-c3ccccc3)onc12 | 20.1% (inactive) |
| O=C1C=C[C@]2(C[C@@H](c3cccc(C(F)(F)F)c3)O[C@@H](c3cccc(C(F)(F)F)c3)O2)O1 | -49.6% (active) |
| Cc1ccc(-c2cc3c(cc2O)C2CCCCC2(N2CCOCC2)O3)cc1 (stereo unspecified) | 85% (inactive) |
| N#Cc1c(N2CCNCC2)nc2sc3cc(Cl)c(Cl)cc3n2c1=N | 89.5% (inactive) |
| Cc1c(O)cc(-c2cnc(N/N=C\c3ccc(Cl)cc3)s2)c(O)c1C | -11.2% (active) |
| COc1ccc(-c2cc(-c3cc(OC)ccc3OC)nc(SCC(=O)c3ccccc3)c2C#N)cc1 | 80.8% (inactive) |
| COCCc1ccc(OCC(O)CNC(C)C)cc1 (stereo unspecified) | 102% (inactive) |
| CC/C=C\CCC/C=C1/C(=O)C=C[C@@H]1C/C=C\CCCC(=O)O | 55.3% (inactive) |
| COc1cccc(C(=O)NCCCNc2cc(-c3cn(-c4ccccc4)nc3-c3cccc(OC)c3)ccn2)c1 | -4.96% (active) |
| Cc1cc(C(=O)c2ccccc2)c(C)c2c1[nH]c1ccc(Cl)cc12 | 63.5% (inactive) |
| Cc1ccc(C(=O)COc2cccc(/C=C3\Oc4ccccc4C3=O)c2)cc1 | 50.3% (inactive) |
| COc1cccc(-c2nn(-c3ccccc3)cc2-c2ccnc(NCCNC(=O)Nc3cccc(C(F)(F)F)c3)c2)c1 | 0.52% (active) |
| COc1ccc(/C=N/C2=C(C#N)C(c3ccc(OC)cc3)c3ccc4ccccc4c3O2)cc1 (stereo unspecified) | 73.6% (inactive) |
| N#CC1=C(NC=O)Oc2c(ccc3ccccc23)C1c1ccccc1 (stereo unspecified) | 25.2% (inactive) |
| CCCCc1ccc(Nc2ccc(Nc3ccc(CCCC)cc3S(=O)(=O)O)c3c2C(=O)c2ccccc2C3=O)c(S(=O)(=O)O)c1 | 106% (inactive) |

These molecules were tested on BT-549 breast in the same assay as above. Conditions: 10 µM unless noted.

| Compound | growth |
| --- | --- |
| COc1cc(CCC[P+](c2ccccc2)(c2ccccc2)c2ccccc2)cc2c1OCO2 | 23.3% (inactive) |
| Cc1cc(Cl)nc(NCc2cc(Nc3ccnc4cc(Cl)ccc34)ccc2F)n1 | 65.5% (inactive) |
| COc1ccc(C2c3ccc4ccccc4c3Oc3nc(C)[nH]c(=O)c32)cc1 (stereo unspecified) | 109% (inactive) |
| O=C1OC(c2nc3ccccc3s2)=C/C1=C\c1ccc(O)cc1 | 111% (inactive) |
| Cc1ccc(NS(=O)(=O)c2ccc3c(c2)C2OCCC2C(c2ccc(C(=O)C(C)C)cc2)N3)cc1C (stereo unspecified) | 54.3% (inactive) |
| CC1SC(c2ccc(OCc3ccccc3)cc2)N(NC(=O)C(O)(c2ccccc2)c2ccccc2)C1=O (stereo unspecified) | 92.9% (inactive) |
| S=C(Cc1ccc2c(c1)CCCC2)N1CCOCC1 | 101% (inactive) |
| CC1=CN2C(=O)C3C4=C(CCCC4)SC3N=C2CN1c1c(C)cccc1C (stereo unspecified) | 108% (inactive) |
| CC(=O)n1c(-c2ccc(Cl)cc2)nc2c(c1=O)C(c1ccc(Cl)cc1)c1sc3c(Cl)cccc3c1O2 (stereo unspecified) | -7.92% (active) |
| O=C(N=c1oc2ccccc2cc1-c1cc2ccccc2[nH]1)c1ccc(Cl)cc1 | 76% (inactive) |
| Cn1ccc2c(c1=O)C(=O)c1nccc3c1c-2nc1ccccc13 | 87.4% (inactive) |
| COc1ccccc1CNCCCN1C(=O)c2ccc3c4c(ccc(c24)C1=O)C(=O)N(CCCNCCCCN)C3=O | -75.6% (active) |
| C=C1C(=O)O[C@H]2[C@H]1CC/C(COC(=O)C(=O)c1cn(C)c3ccc(OC)cc13)=C\CC[C@@]1(C)O[C@@H]21 | -79.1% (active) |
| O=C(NCCCNc1cc(-c2cn(-c3ccccc3)nc2-c2cccc(O)c2)ccn1)c1cccc(O)c1 | 37.5% (inactive) |
| Cc1c(C(=O)OC(=NC2CCCCC2)NC2CCCCC2)sc2c1c(=O)nc1c(C#N)n[nH]n12 | 121% (inactive) |
| COc1cc(N=Nc2ccc(N)cc2)c(OC)cc1N=Nc1ccccc1.[Cl][Zn][Cl] | 93.5% (inactive) |
| COc1cc(C2CC(c3cc(OC)c(OCCCOc4ccc(-n5c(/C=C/c6ccccc6)nc6ccccc6c5=O)cc4)c(OC)c3)=NO2)cc(OC)c1OC (stereo unspecified) | 118% (inactive) |
| COc1cc(/C=N/NC(=O)Cn2c(C(C)C)nc3ccccc32)ccc1O | 100% (inactive) |
| CC(C)(C)n1cc(-c2ccnc(NCCCNS(=O)(=O)c3ccccc3)c2)c(-c2ccccc2)n1 | 53.4% (inactive) |

| Compound | growth |
| --- | --- |
| COc1ccc(S(=O)(=O)NCCNc2nccc(-c3c(-c4cccc(F)c4)nc4sccn34)n2)cc1 | 47% (inactive) |
| CCOC(=O)c1c(-c2ccc(Cl)cc2)c(C#N)c(=O)n(-c2ccccc2CC)c1N | 123% (inactive) |
| O=C(COc1ccc(/C=C2\Oc3ccccc3C2=O)cc1)c1ccc(Cl)cc1 | 121% (inactive) |
| Cc1ccc2nc3ccccc3c(NCc3ccccc3)c2c1 | 69% (inactive) |
| O=c1[nH]nc(-c2ccccc2)c2c(-c3ccccc3)onc12 | 22.8% (inactive) |
| O=C1C=C[C@]2(C[C@@H](c3cccc(C(F)(F)F)c3)O[C@@H](c3cccc(C(F)(F)F)c3)O2)O1 | -52.4% (active) |
| Cc1ccc(-c2cc3c(cc2O)C2CCCCC2(N2CCOCC2)O3)cc1 (stereo unspecified) | 95.4% (inactive) |
| N#Cc1c(N2CCNCC2)nc2sc3cc(Cl)c(Cl)cc3n2c1=N | 118% (inactive) |
| Cc1c(O)cc(-c2cnc(N/N=C\c3ccc(Cl)cc3)s2)c(O)c1C | 67.3% (inactive) |
| COc1ccc(-c2cc(-c3cc(OC)ccc3OC)nc(SCC(=O)c3ccccc3)c2C#N)cc1 | 109% (inactive) |
| COCCc1ccc(OCC(O)CNC(C)C)cc1 (stereo unspecified) | 94.2% (inactive) |
| CC/C=C\CCC/C=C1/C(=O)C=C[C@@H]1C/C=C\CCCC(=O)O | 32.3% (inactive) |
| COc1cccc(C(=O)NCCCNc2cc(-c3cn(-c4ccccc4)nc3-c3cccc(OC)c3)ccn2)c1 | 11% (inactive) |
| Cc1cc(C(=O)c2ccccc2)c(C)c2c1[nH]c1ccc(Cl)cc12 | 5.82% (active) |
| Cc1ccc(C(=O)COc2cccc(/C=C3\Oc4ccccc4C3=O)c2)cc1 | 124% (inactive) |
| COc1cccc(-c2nn(-c3ccccc3)cc2-c2ccnc(NCCNC(=O)Nc3cccc(C(F)(F)F)c3)c2)c1 | 26.1% (inactive) |
| COc1ccc(/C=N/C2=C(C#N)C(c3ccc(OC)cc3)c3ccc4ccccc4c3O2)cc1 (stereo unspecified) | 84% (inactive) |
| N#CC1=C(NC=O)Oc2c(ccc3ccccc23)C1c1ccccc1 (stereo unspecified) | 25.9% (inactive) |
| CCCCc1ccc(Nc2ccc(Nc3ccc(CCCC)cc3S(=O)(=O)O)c3c2C(=O)c2ccccc2C3=O)c(S(=O)(=O)O)c1 | 94% (inactive) |
